Most compounds without a hit are left out; they make up all but 1% or so of the library.
PTHR1 agonist = agonists of human PTHR1 parathyroid hormone receptor; HEK293 GP2 PTHR1 cells, GloSensor cAMP luminescence, 1 h; Potency, µM (highest dose often 115 µM), usual class: activators; 410,000 compounds, 0.075% hits; also: nearly all actives have a fitted effect of over 55% in size
Target sequence (Q03431 whole entry, looked up): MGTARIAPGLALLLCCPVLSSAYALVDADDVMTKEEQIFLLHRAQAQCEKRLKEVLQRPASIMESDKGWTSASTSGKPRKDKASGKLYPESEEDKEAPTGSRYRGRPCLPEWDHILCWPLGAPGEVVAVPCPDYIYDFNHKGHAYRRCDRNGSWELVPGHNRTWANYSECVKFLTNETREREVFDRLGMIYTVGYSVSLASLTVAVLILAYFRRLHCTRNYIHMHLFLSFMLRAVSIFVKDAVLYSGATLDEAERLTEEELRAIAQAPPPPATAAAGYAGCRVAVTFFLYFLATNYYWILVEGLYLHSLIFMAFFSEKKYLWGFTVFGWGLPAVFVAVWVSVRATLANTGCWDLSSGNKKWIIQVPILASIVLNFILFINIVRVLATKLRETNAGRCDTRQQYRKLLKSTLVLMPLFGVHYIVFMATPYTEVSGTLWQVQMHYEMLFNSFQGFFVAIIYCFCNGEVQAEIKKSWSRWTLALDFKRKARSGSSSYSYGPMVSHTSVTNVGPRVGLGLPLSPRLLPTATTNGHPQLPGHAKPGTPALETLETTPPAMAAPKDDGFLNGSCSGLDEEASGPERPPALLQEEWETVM
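HEK-293-derived GP2 cells expressing PTHR1 and a GloSensor cAMP reporter, 3,000/well, plated overnight, given luciferin plus IBMX (each 0.5 mM as added) for 1 h at 37 °C, then compound for 1 h at 37 °C. Luminescence was read after 15 min at room temperature.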
gsp antag = gsp mutant antagonism; gsp-mutant cells, cAMP HTRF, 30 min; Potency, µM (top dose mostly 76.9 µM), usual class: inhibitors; 340,000 compounds, 0.4% hits; AID 624288; calls by dose curve; cell line not stated here;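 also: intracellular cAMP measured with PDE inhibitor Ro 20-1724 present during compound exposure; nearly all actives have a fitted effect of over 65% in size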
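G418-selected cells were plated in DMEM/10% FBS for 16-24 h at 37C, then treated with compounds plus the PDE inhibitor […] (300 uM solution added) for 30 min at 37C. Intracellular cAMP was measured by HTRF after 30 min lysis at room temperature.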
RXFP1 ag = RXFP1 (human) receptor agonism; HEK293T-RXFP1 cAMP TR-FRET, 30 min; response scale: percent of porcine relaxin response, buffer zero; Potency, µM (series often up to 57.5 µM), actives largely listed as activators; 370,000 compounds, 0.3% hits; also: nearly all actives have a fitted effect of over 60% in size
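cAMP rise read by TR-FRET after 30 min, 37C compound exposure (up to 58 uM) in RXFP1-transfected HEK293 cells with Ro 20174 present. EC50 from Hill-equation fits, with 29 nM porcine relaxin as 100% and buffer as basal.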
RXFP1 antag = blocks the human relaxin receptor RXFP1. activity change, negative = inhibition, % at 57.5 µM. 350,000 compounds, 0.59% hits. Q9HBX9. HEK293-RXFP1, relaxin-stimulated cAMP HTRF, 30 min; active compounds read low;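 active = activity change of -60% or lower, but not beyond a set lower limit; inconclusive = change between -60% and -40%, or beyond the set limit; inactive = change above -40%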
gsp ag = agonists of gsp mutant (McCune-Albright syndrome). Potency, µM (titrated, usually from 76.9 µM), actives largely listed as activators. gsp mutant cells, cAMP HTRF, 30 min. 340,000 compounds, 0.13% hits. AID 624287; active = well fitted activation curve with a large enough effect; inconclusive = small, poorly fitted or top-dose-only effect, or another doubt; inactive = no such curve, though single readings can be large or run the other way; cell line not stated here;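 also: phosphodiesterase inhibitor Ro 20-1724 added with compounds to block cAMP breakdown; nearly all actives have a fitted effect of over 60% in size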
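Cells in DMEM/10% FBS with G418 were pretreated with compounds in DMSO plus […] (300 uM stock) for 30 min at 37C. cAMP was measured by HTRF (cAMP-d2 plus anti-cAMP antibody-K) after 30 min at room temperature.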
Numbers stand for hits; [ ] = remark or other dose. Unless noted, calls follow the shape of the dose curve; as a rule, active = well fitted curve in the direction sought with a large enough effect; inconclusive = small, poorly fitted or top-dose-only effect, or another doubt; inactive = no such curve, though single readings can be large; an effect the other way counts as inactive or inconclusive.

CCOC(=O)c1c(NC(=O)CSc2nc(C)cc(C)c2C#N)sc(C(C)=O)c1C was read as PTHR1 agonist inactive, gsp antag inactive, RXFP1 ag 18µM, RXFP1 antag inactive and gsp ag inactive.
For O=c1[nH]c(=O)n(Cc2ccccc2)c2c1C(C(F)(F)F)(C(F)(F)F)N=C(c1ccco1)N2 the results were PTHR1 agonist inactive, gsp antag 35.5µM, RXFP1 ag inactive, RXFP1 antag inactive and gsp ag inactive.
Cc1ccc(-n2cccc2/C=C2/C(=N)N3C(=NC2=O)SN=C3S(C)(=O)=O)cc1Cl was read as PTHR1 agonist inactive, gsp antag inactive, RXFP1 ag inactive, RXFP1 antag inactive and gsp ag inactive.
Screening COc1cc(/C=C(\C#N)C(=O)Nc2ccc(C(=O)O)cc2)ccc1OC(=O)c1cccc(F)c1 returned PTHR1 agonist inactive, gsp antag inactive, RXFP1 ag inactive, RXFP1 antag -83.1 and gsp ag inactive.
Screening CN(C)CCCOC1(Cc2ccccc2)CCCCCC1 returned RXFP1 antag inactive.
For Cc1cccc(OC(C)C(=O)N2CCC(c3nc4ccccc4o3)CC2)c1C (centres undefined) the results were PTHR1 agonist inactive, RXFP1 ag inactive and RXFP1 antag -63.
For COc1ccc(C(=O)/C(=C\c2ccco2)N2C=CC=CC2=C(C#N)C#N)cc1 the results were PTHR1 agonist inactive, gsp antag inactive, RXFP1 ag inactive, RXFP1 antag -75 and gsp ag inactive[15.4 µM].
For CN(Cc1ccccc1)C(=O)c1cccc(NC(=O)c2nsc3ccccc23)c1 the results were PTHR1 agonist inactive, RXFP1 ag inactive and RXFP1 antag inactive.
`O=C(CN1C(=O)COc2ccc(S(=O)(=O)N3CCCC3)cc21)NCc1ccccn1` gave PTHR1 agonist inactive, gsp antag inactive, RXFP1 ag inactive, RXFP1 antag inactive and gsp ag inactive[15.4 µM].
Screening CCCCCOC(=O)C1=C(C)N(C)C(=O)NC1c1cc(Br)c(O)c(OC)c1 (centres undefined) returned PTHR1 agonist inactive, gsp antag 7.1µM, RXFP1 ag inactive, RXFP1 antag inactive and gsp ag inactive.
CC(C)Cn1c(=O)c2sccc2n2c(CCCC(=O)NCCc3ccc(Cl)cc3)nnc12 was read as PTHR1 agonist inactive, RXFP1 ag inactive and RXFP1 antag inactive.
For O=C(CSCC(=O)N1CCOCC1)Nc1nc(-c2ccccc2)cs1 the results were PTHR1 agonist inactive, gsp antag inactive, RXFP1 ag inactive, RXFP1 antag inactive and gsp ag inconclusive.
COc1ccc(-c2nn(C)c3sc(C(=O)NCc4ccco4)cc23)cc1OC was read as PTHR1 agonist inactive, gsp antag inactive, RXFP1 ag inconclusive, RXFP1 antag inactive and gsp ag 13µM.
Screening Nc1cc(N)nc(SCc2cc([N+](=O)[O-])cc3c2OCOC3)n1 returned PTHR1 agonist inactive, gsp antag inactive, RXFP1 ag inactive, RXFP1 antag inactive and gsp ag inconclusive.
For O=C(CSCC(=O)Nc1nc(-c2ccc3c(c2)OCO3)cs1)Nc1nccs1 the results were PTHR1 agonist inactive, gsp antag 32µM, RXFP1 ag inactive, RXFP1 antag inactive and gsp ag inactive.
Cc1c(C)n(Cc2ccccc2)c2ccc(C(=O)NCC(C)c3ccccc3)cc12 (centres undefined) was read as PTHR1 agonist inactive, RXFP1 ag inactive and RXFP1 antag inactive.
Screening O=C(CCCn1c(=S)[nH]c2cc3c(cc2c1=O)OCO3)NCc1ccccc1Cl returned PTHR1 agonist inactive, gsp antag inactive, RXFP1 ag inconclusive, RXFP1 antag -108 and gsp ag inconclusive.
`Fc1cccc(CNc2ncnc3ccc(-c4ccccc4Cl)cc23)c1` gave RXFP1 ag inactive.
For COc1ccc(-n2c(C)cc(C(=O)COC(=O)c3ccc(O)cc3O)c2C)cc1 the results were PTHR1 agonist inactive, gsp antag 32µM, RXFP1 ag inactive, RXFP1 antag inactive and gsp ag inactive.
For O=C(c1cc(COc2cccc3cnccc23)on1)N1CCC(c2ccccc2Cl)C1 (centres undefined) the results were PTHR1 agonist inactive, gsp antag 28µM, RXFP1 ag inactive, RXFP1 antag inactive and gsp ag inactive.
Screening CC(CNC(=O)c1cc(COc2ccc3ncccc3c2)on1)c1ccccc1 (centres undefined) returned PTHR1 agonist inactive, gsp antag 31.6µM, RXFP1 ag inactive, RXFP1 antag inactive and gsp ag inactive.
Screening CC[C@H](C)NC(=O)c1ccc(Cn2c(=S)[nH]c3c([nH]c4ccc(OC)cc43)c2=O)cc1 returned PTHR1 agonist inactive, gsp antag inactive, RXFP1 ag inactive, RXFP1 antag -64 and gsp ag inactive.
Screening Cc1ccc(C(=O)N(CCCN(C)C)c2nc3ccc(Cl)cc3s2)cc1C returned PTHR1 agonist inactive, gsp antag inactive, RXFP1 ag inactive, RXFP1 antag -100 and gsp ag inactive[15.4 µM].
Cc1cccc(-c2nnc3n(CCc4ccccc4)c(=O)c4ccccc4n23)c1 was read as PTHR1 agonist inactive, RXFP1 ag inactive and RXFP1 antag inactive.
`Cc1ccc(-c2nn(-c3ccccc3)cc2/C=C/C(=O)OCC(=O)NC2CC2)o1` gave PTHR1 agonist inactive, gsp antag 50µM, RXFP1 ag inactive, RXFP1 antag inactive and gsp ag inactive.
Cc1ccc(S(=O)(=O)Nc2c(NC3CCCCC3)c3ccccc3oc2=O)cc1C was read as PTHR1 agonist inactive, gsp antag inactive, RXFP1 ag inactive, RXFP1 antag inactive and gsp ag inactive.
Screening COC(=O)[C@H]1[C@H]2C[C@@H]3c4[nH]c5cc(OC)ccc5c4CCN3C[C@H]2C[C@@H](OC(=O)/C=C/c2ccc(O)c(OC)c2)[C@@H]1OC returned RXFP1 antag inactive.
For Cn1c(=O)c2c(nc(N3CCCCC3)n2CCCNC2=NCCCC2)n(C)c1=O the results were PTHR1 agonist inactive, gsp antag inactive, RXFP1 ag inactive, RXFP1 antag inactive and gsp ag 13µM.
Screening Cc1ccc2c(c1)c1c(n2CC(O)CN2CCCCC2C)CCCC1 (centres undefined) returned PTHR1 agonist inactive, gsp antag inactive, RXFP1 ag inactive, RXFP1 antag -92 and gsp ag inactive.
CC(Oc1ccccc1F)C(=O)N1CCC(c2nc3ccccc3o2)CC1 (centres undefined) was read as PTHR1 agonist inactive, RXFP1 ag inactive and RXFP1 antag inactive.
CCOC(=O)N1CCc2c(sc3c2c(=O)n(-c2ccc(CC)cc2)c(=O)n3Cc2ccc(F)cc2Cl)C1 was read as PTHR1 agonist inactive, RXFP1 ag inactive and RXFP1 antag inactive.
Screening Cc1ccc(OCC(=O)Nc2ccc3nc(SCC(N)=O)sc3c2)cc1 returned PTHR1 agonist inactive and RXFP1 ag inactive.
`CCC1(C)Cc2c(sc3c2c2ncnn2c2nnc(SCC(=O)NCc4ccco4)n32)CO1` (centres undefined) gave PTHR1 agonist inactive, gsp antag inactive[15.4 µM], RXFP1 ag inconclusive, RXFP1 antag inactive and gsp ag 2.82µM.
Cc1ccc2c(c1)N(C(=O)Nc1cccc3c1CCCC3)CC(C)O2 (centres undefined) was read as PTHR1 agonist inactive, RXFP1 ag inactive and RXFP1 antag inconclusive.

High-throughput results from PubChem BioAssay.
